The values below come from PubChem BioAssay (NCATS).

Assay [1] in a line: Quantitative highthroughput screen to assess conditional lethalithy of NOMO1 cells grown in Human Plasma-Like Medium with dialyzed fetal bovine serum (HPLM+ds) (AID 1963878). Further: nearly all actives have a fitted effect of over 35% in size. The gist of the method:
(§1)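 Each medium arm—HPLM with 10% dialyzed FBS, or RPMI1640 with 5 mM glucose and 10% untreated or dialyzed FBS—was screened against an 11-point, 3-fold compound titration for 48 h at 37 °C, with CellTiter-Glo luminescence as endpoint.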

The nature of assay [2]: Quantitative highthroughput screen to assess conditional lethalithy of SEM cells grown in Human Plasma-Like Medium with dialyzed fetal bovine serum (HPLM+ds) (AID 1963882). Further: nearly all actives have a fitted effect of over 35% in size. On viability: series mostly up to about 46 µM. The gist of the method: as §1
A short description of assay [3]: Quantitative highthroughput screen to assess conditional lethalithy of SEM cells grown in RPMI1640 with unreated serum (RPMI+s) (AID 1963883). Further: nearly all actives have a fitted effect of over 35% in size.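 On viability: 100% = DMSO wells and 0% = empty wells without cells.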 The gist of the method: as §1
The nature of assay [4]: Quantitative highthroughput screen to assess conditional lethalithy of SEM cells grown in RPMI1640 with dialyzed fetal bovine serum (RPMI+ds) (AID 1963884). Further: nearly all actives have a fitted effect of over 35% in size.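 On viability: series mostly up to about 46 µM; 100% = DMSO control wells and 0% = empty wells without cells.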 An outline of the steps:
as §1

The nature of assay [5]: Quantitative highthroughput screen to assess conditional lethalithy of P12 Ichikawa cells grown in RPMI1640 with untreated serum (RPMI+s) (AID 1963881). Further: nearly all actives have a fitted effect of over 35% in size.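 On viability: series mostly up to about 46 µM; 100% = DMSO wells and 0% = empty wells without cells.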 Particulars: Potency: viability. An outline of the steps:
as §1

The nature of assay [6]: Quantitative highthroughput screen to assess conditional lethalithy of P12 Ichikawa cells grown in Human Plasma-Like Medium with dialyzed fetal bovine serum (HPLM+ds) (AID 1963879). Further: nearly all actives have a fitted effect of over 35% in size. On viability: series mostly up to about 46 µM. Conditions: Potency: viability. The gist of the method: as §1
Assay [7] in a line: Quantitative highthroughput screen to assess conditional lethalithy of P12 Ichikawa cells grown in RPMI1640 with dialyzed fetal bovine serum (RPMI+ds) (AID 1963880). Further: nearly all actives have a fitted effect of over 35% in size.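 On viability: 100% = DMSO wells and 0% = empty wells on each plate.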 Particulars: Potency: P12-Ichikawa viability. An outline of the steps:
as §1

Assay [8] in a line: Cellular viability qHTS for adrenocortical cancer (ACC) cell line NCI-H295R (AID 1963990). Further: nearly all actives have a fitted effect of over 60% in size. The gist of the method:
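CellTiter-Glo ATP luminescence, read 48 h after compound addition, measured viability of NCI-H295R adrenocortical cells grown serum-free with ITS. Final concentrations spanned up to 46 uM. Data normalized to DMSO and doxorubicin, fitted for IC50 and maximal response.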

Assay [9] can be described thus: Cellular viability qHTS for adrenocortical cancer (ACC) cell line SW-13 (AID 1963989). Further: nearly all actives have a fitted effect of over 65% in size.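 On activity (max response): cells grown in serum-free medium with ITS supplement; on the % scale 0 is the no-effect control and ±100 the full control effect.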 Conditions: SW-13 ACC cells viability, CellTiter-Glo, 48 h; activity (max response): hits give low values. The gist of the method: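 Viability was read as CellTiter-Glo luminescence after 48 h compound treatment (up to 46 uM final) of SW-13 cells grown serum-free; titration curves were fit with a four-parameter logistic model to give IC50 and efficacy.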
(In general: Quantitative high-throughput screening tests each substance at several concentrations.)

Values joined by “and” are separate entries in the source; they are usually repeats but may differ in a detail not shown here. Equal entries are not always repeated. Records with an inconclusive call do not appear. A number with no mark means an inactive call. Active and inactive are the calls of the source. The call rests on the fitted dose curve; in most records, active means well fitted curve in the direction sought with a large enough effect; inconclusive means small, poorly fitted or top-dose-only effect, or another doubt; inactive means no such curve, though single readings can be large; an effect the other way counts as inactive or inconclusive.
Potency means the concentration at half of the fitted maximal effect.

Take `COc1cc(O)c2c(c1)C(=O)c1cc(C)cc(O)c1C2=O`: the Potency is 9.11 µM (active) in assay [1], 6.45 µM (active) in [2], 4.07 µM (active) in assay [3] and 5.12 µM (active) in assay [4].
For `COc1cc([C@@H]2c3cc4c(cc3[C@@H](O[C@@H]3O[C@@H]5CO[C@@H](c6cccs6)O[C@@H]5[C@H](O)[C@@H]3O)[C@H]3COC(=O)[C@H]23)OCO4)cc(OC)c1O`, the Potency in [5] was 0.743 µM (active).
On to `O=C(O)C=Cc1ccc(O)c(O)c1`, for which the Potency in assay [6] was 26.4 µM (active); in assay [7] it was 26.4 µM (active); in [3], 13.2 µM (active); in assay [4], 14.8 µM (active).
Take `COc1cc(C(=O)NS(=O)(=O)c2ccccc2C)ccc1Cc1cn(C)c2ccc(NC(=O)OC3CCCC3)cc12`: the Potency entry in assay [6] was “inactive”. Moreover, the Potency in [8] is 28.2 µM (active).
With `CNC(=O)c1cccc(-c2ccc3c(N4CCOC[C@H]4C)nc(N4CCOC[C@H]4C)nc3n2)c1`, the Potency in [6] was 0.0743 µM (active); in assay [2] it was 0.264 µM (active); in [3], 2.64 µM (active); in assay [4] it was 0.469 µM (active).
On to `Cc1ccc(N(CC2=NCCN2)c2cccc(O)c2)cc1`, for which the Potency result in assay [6], in assay [5], in [3] and in assay [8] was “inactive” in each case. In assay [9], the Potency is 23.1 µM (active) and 25.1 µM (active).
For the compound `Cc1onc(-c2ccccc2)c1C(=O)N[C@@H]1C(=O)N2[C@@H](C(=O)O)C(C)(C)S[C@@H]12`, the results for the Potency in assay [7] and in assay [5] were 1.05 µM (active) and 1.32 µM (active), respectively. Further, the Potency entry in assay [2] and in assay [4] was “inactive” each time.
With `CCOC(=O)N1CCN([N+]([O-])=NOc2ccc([N+](=O)[O-])cc2[N+](=O)[O-])CC1`, the Potency was 23.5 µM (active) in [5], 4.18 µM (active) in [3] and 4.69 µM (active) in [4].
As for `CC(=O)ON=C1C(c2c(O)[nH]c3cc(Br)ccc23)=Nc2ccccc21`, the figures for the Potency in [6], in assay [2] and in assay [4] were 20.9 µM (active), 1.18 µM (active) and 0.935 µM (active), respectively.
As for `Cc1c[nH]c(C=C2C(=O)Nc3ccccc32)c1CCC(=O)O`, the Potency is 2.64 µM (active) in assay [6] and 0.833 µM (active) in [2].
Take `COc1cc2c(cc1OC)[C@@H]1Cc3ccc(OC)c(OC)c3CN1CC2`: the Potency entry in assay [6], in [7], in assay [5], in assay [3] and in [4] was “inactive” throughout.
In the case of `CC1=C(C)C(=O)C(C(CCCCCC(=O)O)c2ccccc2)=C(C)C1=O` (configuration not stated), the Potency result in [6] and in assay [8] was “inactive” each time. The Potency in assay [5] was 8.33 µM (active). Moreover, in [9], the activity (max response) was 0.763% and -13.4%.
As to `Cc1cn2c(-c3cn[nH]c3)cnc2c(Nc2ccc(C(=O)N3CCNCC3)cc2F)n1`, the Potency was 18.7 µM (active) in assay [5], 13.2 µM (active) in assay [2], 14.8 µM (active) in assay [3] and 14.8 µM (active) in assay [4].
Take `C[C@]12C=CC(=O)C=C1CC[C@@H]1[C@@H]2[C@@H](O)C[C@@]2(C)[C@@H]1CC[C@]2(O)C(=O)CO`: the Potency in [6] was 16.6 µM (active); in assay [7] it was 7.43 µM (active); in assay [2], 6.62 µM (active).
For the compound `CC[C@@]1([C@@H]2O[C@@H]([C@H]3O[C@@](O)(CO)[C@H](C)C[C@H]3C)C[C@H]2C)CC[C@H]([C@]2(C)CC[C@]3(C[C@H](O)[C@@H](C)[C@@H]([C@@H](C)[C@@H](OC)[C@H](C)C(=O)O)O3)O2)O1`, the Potency is 2.29 µM (active) in [7]; 0.512 µM (active) in assay [2]; 0.457 µM (active) in assay [3]; 1.15 µM (active) in [4]; 0.715 µM (active) in assay [8].
Regarding `CCC(=C(c1ccc(O)cc1)c1ccc(OCCNC)cc1)c1ccccc1`, the Potency in assay [6] was 4.18 µM (active); in assay [2], 13.2 µM (active); in assay [3], 7.43 µM (active).
For `Nc1ccn(C[C@@H](CO)OCP(=O)(O)O)c(=O)n1`, the Potency entry in assay [6], in assay [7], in assay [5] and in assay [4] was “inactive” each time. The activity (max response) in [9] is -11.5%.
For `Cc1csc(-c2nnc(Nc3ccc(Oc4ncccc4-c4ccnc(N)n4)cc3)c3ccccc23)c1`, the Potency is 0.0105 µM (active) in assay [6] and 0.0166 µM (active) in assay [3]. For the same compound, in assay [9], the activity (max response) is -17.7%. In assay [8], the Potency entry is “inactive”.
Turning to `COc1nccc(-c2c(-c3ccc(F)cc3)ncn2C2CCNCC2)n1`, the Potency result in [6], in assay [7], in assay [5] and in assay [8] was “inactive” throughout. Besides, the activity (max response) in assay [9] is -17.6%.
As for `C=CC(=O)Nc1cc(NC(=O)c2ccc(C)c(NC(=O)c3ccno3)c2)cc(C(F)(F)F)c1`, the Potency entry in [6], in assay [5], in assay [2] and in [3] was “inactive” each time.
For the compound `Fc1ccc([C@@H]2CCNC[C@H]2COc2ccc3c(c2)OCO3)cc1`, the Potency in assay [5], in [2] and in assay [3] was 14.8 µM (active) in each case. Besides, the activity (max response) in assay [9] is -15.4%.
`COc1ccc(Cc2nccc3cc(OC)c(OC)cc23)cc1OC`: the Potency result in assay [6], in [5] and in assay [2] was “inactive” throughout.
Take `O=c1[nH]c(=O)n([C@H]2C[C@@H](O)[C@@H](CO)O2)cc1C=CBr`: the Potency result in assay [7], in [5], in assay [3] and in assay [4] was “inactive” in each case.
In the case of `Cc1nc(Nc2ncc(C(=O)Nc3c(C)cccc3Cl)s2)cc(N2CCN(CCO)CC2)n1`, the Potency in assay [6] is 1.87 µM (active); in assay [8] it was 20.6 µM (active) and 25.1 µM (active).
